This is part of a sample that, as a whole, favours compounds with a hit. Of some 83,000 tested, about 20% had one in any assay.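 Assay: single dose, 48 h. Readout: percent growth (0 = no net growth; negative = cell death). Active: <10.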 Values without a mark were called inactive. Active and inactive are the calls of the source.
Assays:
Assay in all cases: NCI-60 one-dose screen, 48 h (100 = growth as untreated, 0 = no growth, -100 = all killed)
Details in all cases: 10 µM unless noted
T-47D breast = system: T-47D breast
BT-549 breast = system: BT-549 breast
MDA-MB-435 melanoma = system: MDA-MB-435 melanoma
SW-620 colon = system: SW-620 colon
MCF7 breast = system: MCF7 breast
HCT-116 colon = system: HCT-116 colon
HCC-2998 colon = system: HCC-2998 colon
KM12 colon = system: KM12 colon

Structure (SMILES) | growth (T-47D breast) | growth (BT-549 breast) | growth (MDA-MB-435 melanoma) | growth (SW-620 colon) | growth (MCF7 breast) | growth (HCT-116 colon) | growth (HCC-2998 colon) | growth (KM12 colon)
COc1ccc(Oc2ccc(/C=C/C(=O)c3cc4ccccc4oc3=O)cc2)cc1 | 84.6% | 81% | 89.3% | 103% | 25.9% | 56.6% | 108% | 85.9%
Nc1cc(Br)cc2c1[nH]c(=O)c1ccccc12 | 79.6% | 86.9% | 113% | 94.7% | 53.2% | 96.8% | 104% | 104%
Cc1[nH]c(C(=O)Nc2ccccc2OC2CCN(CCN3CCOCC3)CC2)c(Cl)c1Cl | 86.6% | 80.5% | 105% | 99.7% | 87.2% | 77.1% | 107% | 103%
O=C(c1cccc(N2CCOCC2)n1)c1c[nH]c2ccccc12 | 70.7% | 117% | 99.7% | 94.1% | 66% | 97.7% | 113% | 90.5%
COCCn1cc(-c2nc(-c3cc4cccnc4n3C)cs2)c2ccccc21 | -36.7% (active) | 24.9% | 6.84% (active) | 28.9% | 6.6% (active) | 23.5% | 57.8% | 4.96% (active)
COc1ccc(C2[C@@H](Cl)C(=O)N2c2cc(OC)c(OC)c(OC)c2)cc1Cl (stereo partly specified) | 43.3% | -19.1% (active) | -20.7% (active) | 21.9% | 14.4% | -9.69% (active) | 22.8% | 16.3%
CC(=O)N1N=C(c2ccc(Nc3nc(Nc4ccc(F)cc4)nc(Nc4ccc(F)cc4)n3)cc2)CC1c1ccc(N(C)C)cc1 (stereo unspecified) | 25% | 63.9% | 6.22% (active) | 63.7% | 42.2% | 43.3% | 67.5% | 39.8%
Cc1cc(C(=O)CCCC(=O)c2cc(C)c(O)c(C)c2)cc(C)c1O | 84.6% | 112% | 101% | 98.9% | 86.5% | 86.8% | 46% | 102%
Nc1ncccc1O | 96.2% | 93.7% | 109% | 51% | 68.6% | 37.9% | 97.4% | 100%
Nc1nc(C(=O)N/N=C/c2ccc(F)cc2)nn1-c1ccc(S(N)(=O)=O)cc1 | 99.3% | 114% | 100% | 99.2% | 98.8% | 101% | 107% | 96.7%
CN(C)CCCn1c2c(c3ccncc3c1=O)C(=O)c1ccccc1-2 | -12.3% (active) | 3.87% (active) | 7.89% (active) | -28.1% (active) | 1.65% (active) | -18.7% (active) | 25.6% | -12.6% (active)
COc1ccc(C(=O)/C=C/c2ccccc2)cc1S(N)(=O)=O | 77.6% | 75.2% | 96.5% | 25.8% | 25% | 13.4% | 95.2% | 38%
CN(C)CCCC1(c2ccc(F)cc2)OCc2cc(-c3csc4ccccc34)ccc21 (stereo unspecified) | 26.4% | 84.2% | -91.4% (active) | -82.4% (active) | -62.5% (active) | -44.2% (active) | -82.9% (active) | -83.2% (active)
CCN1C(=O)N(c2ccccc2)C2NC(=S)N(/N=C/C=C/c3ccccc3OC)C21 (stereo unspecified) | 42.3% | 20.4% | -27.5% (active) | 22.2% | 7.64% (active) | 9.02% (active) | 14.8% | 11.3%
CSc1ccc2c3c(n(C[C@H](O)CO)c(=O)c2c1)-c1ccccc1C3=O | 27.3% | 46.9% | 72% | 27.6% | 11.5% | -20.6% (active) | 88.8% | 25.3%
O=S(Nc1ccccc1)c1ccc(Cl)cc1 (stereo unspecified) | 90.7% | 110% | 90.4% | 86.8% | 101% | 92.1% | 95.4% | 109%

Structure (SMILES) | growth (T-47D breast) | growth (BT-549 breast) | growth (MDA-MB-435 melanoma) | growth (SW-620 colon) | growth (MCF7 breast) | growth (HCT-116 colon) | growth (HCC-2998 colon) | growth (KM12 colon)
N[C@@H]1CCC[C@H]1NCCCCN1C(=O)c2cccc3cc([N+](=O)[O-])cc(c23)C1=O | 38.1% | 69.7% | 43.4% | 23.8% | 17.2% | 11.3% | 48% | 33.1%
Nc1ccc(-c2ccncc2)cc1NC(=O)N1CCCC1 | 81.9% | 104% | 96.3% | 98.2% | 87% | 86.8% | 94.4% | 94.6%
O=C(/C=C/C12c3ccccc3C(c3ccccc31)C1C(=O)NC(=O)C12)c1ccco1 (stereo unspecified) | 18.6% | 19.3% | 0.633% (active) | 27.4% | 12.8% | 7.57% (active) | 103% | 12.9%
COC(=O)/C=C1/SC(=NCc2ccccc2)N(CCc2c[nH]c3ccccc23)C1=O | 53.5% | 66.9% | 72.3% | 72% | 48.4% | 53.6% | 99.8% | 70.4%
COc1ccc(C2[C@@H](c3ccccc3)C(=O)N2c2cc(OC)c(OC)c(OC)c2)cc1F (stereo partly specified) | 61.7% | -2.79% (active) | -23% (active) | 24.2% | 12.5% | 3.36% (active) | 15.1% | 13.2%
C=C(C)[C@@H]1CC[C@]2(CO)CC[C@]3(C)[C@H](CC[C@@H]4[C@@](C)(CCCN)[C@H](C(=C)C)CC[C@]43C)[C@@H]12 | -40.5% (active) | -92.8% (active) | -97% (active) | -89.5% (active) | -89.3% (active) | -88.3% (active) | -80.1% (active) | -79.6% (active)
Cc1ccc2c(c1)nc(C)n2-c1ncnc2c1CC(C)c1cc(O)ccc1N2C (stereo unspecified) | 33.6% | 40.8% | 3.76% (active) | 21.5% | 19.8% | 15.4% | 78.4% | 35.6%
CCNC(=O)N1CCc2c(Br)c3c(c(OC)c2C1Cc1ccc(OC)cc1)OCO3 (stereo unspecified) | 20.6% | 30% | -9.57% (active) | 19% | 12.2% | 20.9% | 71.3% | 22%
O=[N+]([O-])c1ccccc1Sc1ccccc1[N+](=O)[O-] | 81.5% | 100% | 103% | 110% | 108% | 94.9% | 97.5% | 92.6%
COc1ccccc1/C=C/C(=O)Nc1ccc(F)cc1 | 75.4% | 108% | 94% | 103% | 64.4% | 88.1% | 111% | 91.3%
N#Cc1c(-c2ccccc2)cc(-c2ccccc2)n(CCCCC(=O)NO)c1=O | 9.65% (active) | 52.8% | -13.7% (active) | 11.5% | 20.5% | 5.09% (active) | 29.3% | 22.9%
Cc1ccc(C(=O)c2ccc(CC(=O)N/N=C/c3cccc(O)c3O)n2C)cc1 | 25.9% | 45.8% | 61.1% | 34.3% | 16.1% | 30.8% | 70.6% | 44.2%
COc1cc(-c2nccc3[nH]c(-c4cccc5[nH]ccc45)nc23)cc(OC)c1OC | 39.9% | 42.5% | 1.47% (active) | 27% | 9.9% (active) | 4.28% (active) | 21.6% | 16.9%
CCOC(=O)/C(=C(/C)NCC(C)C)c1cc(O)c(O)c2c(C)cc(=O)[nH]c12 | 34.7% | 63% | 60.9% | 31.8% | 29.4% | 10.1% | 61.9% | 61.5%
Nc1[nH]nc2nc(-c3ccccc3)n3c4ccccc4nc3c12 | 90.1% | 105% | 98.7% | 95.8% | 92.7% | 99.4% | 110% | 104%
Cn1c(C#N)ccc1-c1ccc(F)c(NC(=O)c2ccc(F)cc2)c1 | 60.4% | 80% | -11.2% (active) | 44.9% | 49.4% | 77.4% | 90.5% | 60.9%

From PubChem BioAssay (NCI)
